Source: PubChem BioAssay
NOMO-1 viab – STK33 inhibitor candidate reducing NOMO-1 cell viability; actives 7.5% (n = 37,000); AID 2330; NOMO-1 AML viability, CellTiter-Glo luminescence, 72 h; inhibition, % (test concentration not listed); in the data active means inhibition above about 80%; inconclusive means no clear call, values can overlap the other calls
MITF inh – inhibitors of MITF | TRPM1 promoter luciferase, luminescence, 24 h | inhibition, % (concentration not given with the values) | actives 0.28% (n = 37,000); in the data active means inhibition above about 85%; inconclusive means no clear call, values can overlap the other calls; inactive means below about 68%;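 further: human melanocyte line stably carrying TRPM1 promoter luciferase reporter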
Shh pathway inh – Sonic Hedgehog pathway inhibition. actives 2.1% (n = 22,000). AID 2313. inhibition, % (test concentration not listed). Shh-LIGHT2 Gli-luciferase reporter, 30 h;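 active means mean inhibition across valid replicates above about 65%, limit read from the data; inconclusive means mean under the limit, yet half or more replicates past it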;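 further: pathway switched on by Shh-conditioned medium diluted 1 in 25 in low serum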
Large screens that a line does not name were inactive. Rows were chosen to be rich in hits. Some 8.1% of all compounds tested hit in one or more screens of this group.

COc1ccc(C(C)=O)cc1CSc1nc2cc(C)c(C)cc2[nH]1	none (no result: Shh pathway inh)
C[C@H](CO)N1C[C@H](C)[C@H](CN(C)Cc2ccc(Cl)c(Cl)c2)Oc2ccc(NS(=O)(=O)c3ccc(Cl)cc3)cc2C1=O	none
C/C=C(\C)C(=O)O[C@H]1[C@H](OC(C)=O)[C@@]2(CO)C(CC1(C)C)C1=CCC3[C@@]4(C)CC[C@H](O[C@@H]5O[C@H](C(=O)O)[C@@H](O)[C@H](O[C@@H]6O[C@H](CO)[C@H](O)[C@H](O)[C@H]6O[C@@H]6O[C@@H](C)[C@H](O)[C@@H](O)[C@H]6O)[C@H]5O[C@@H]5O[C@H](CO)[C@@H](O)[C@H](O)[C@H]5O)C(C)(C)C4CC[C@@]3(C)[C@]1(C)C[C@H]2O (stereo not given in full)	Shh pathway inh 111 (no result: NOMO-1 viab, MITF inh)
COc1ccc(CC(=O)Nc2cccc(-c3nnc(-c4ccc(C)cc4)o3)c2)cc1OC	NOMO-1 viab 122, MITF inh 101 (no result: Shh pathway inh)
C[C@@H]1CN([C@@H](C)CO)C(=O)c2cccc(NC(=O)Nc3ccccc3)c2O[C@@H]1CN(C)Cc1ccc(-c2ccccc2)cc1	NOMO-1 viab 102
O=C(CSc1nc2ccccc2c(=O)n1CC1CCCO1)c1ccc(Br)cc1 (stereo not given)	none (no result: Shh pathway inh)
COc1ccc(N2CCc3c(C)c(C#N)c4nc5ccccc5n4c32)cc1	NOMO-1 viab 114
COc1ccc(-c2coc3cc(O[C@@H]4O[C@H](CO)[C@@H](O)[C@H](O)[C@H]4O)cc(O)c3c2=O)cc1	none
COC(=O)c1ccccc1NC(=O)CN(C)S(=O)(=O)c1ccc(F)cc1	none (no result: Shh pathway inh)
Cn1nnnc1SCC(=O)Nc1cc(Cl)cc(Cl)c1	none (no result: Shh pathway inh)
COc1ccccc1CCNC(=O)c1cc(-c2ccccn2)nc2c(C)c(Cl)ccc12	NOMO-1 viab 101 (no result: Shh pathway inh)
C[C@@H]1CN([C@H](C)CO)C(=O)Cc2cc(NC(=O)Nc3ccc4c(c3)OCO4)ccc2O[C@@H]1CN(C)S(=O)(=O)c1ccccc1	none
COc1ccc(S(=O)(=O)N(C)C[C@H]2Oc3c(NC(=O)Nc4ccc(C(F)(F)F)cc4)cccc3C(=O)N([C@@H](C)CO)C[C@@H]2C)cc1	NOMO-1 viab 112
Cc1nonc1OCCNc1cc(N2CCCC2)ccc1[N+](=O)[O-]	none (no result: Shh pathway inh)
CC(C)(C)OC(=O)N1CCN(Cc2ccccc2)CC1	none
COc1ccc(CN(C)C[C@H]2Oc3ccc(NC(=O)Nc4ccc(C(F)(F)F)cc4)cc3C(=O)N([C@@H](C)CO)C[C@@H]2C)cc1	NOMO-1 viab 113.2
C[C@@H]1CN([C@@H](C)CO)C(=O)c2cccc(NC(=O)Nc3ccccc3)c2O[C@@H]1CN(C)C(=O)Nc1ccc(C(F)(F)F)cc1	none
O=c1c(N2CCOCC2)nnc2sc3ccccc3n12	none
Cc1ccc(Cn2nc(C(=O)Sc3cccc(Cl)c3Cl)cc2C)cc1	none
O=C(CSc1nc(O)cc(=O)[nH]1)Nc1cc(Cl)cc(Cl)c1	none (no result: Shh pathway inh)
Cc1ccc(S(=O)(=O)N(C)C[C@@H]2Oc3c(NC(=O)C4CCCCC4)cccc3C(=O)N([C@H](C)CO)C[C@@H]2C)cc1	Shh pathway inh 70
C[C@H](CO)N1C[C@H](C)[C@@H](CN(C)C(=O)Nc2ccccc2)Oc2c(NC(=O)Nc3ccc(C(F)(F)F)cc3)cccc2C1=O	none
Cc1ccc(S(=O)(=O)N(C)C[C@@H]2Oc3ccc(NC(=O)Nc4ccc5c(c4)OCO5)cc3CC(=O)N([C@H](C)CO)C[C@@H]2C)cc1	NOMO-1 viab 102
COc1ccc(NC(=O)Nc2ccc3c(c2)C(=O)N([C@@H](C)CO)C[C@@H](C)[C@@H](CN(C)Cc2ccncc2)O3)cc1	none
C[C@@H]1CN([C@@H](C)CO)C(=O)c2cccc(NC(=O)Nc3ccc(C(F)(F)F)cc3)c2O[C@@H]1CN(C)C(=O)Nc1ccc(F)cc1	none
COc1ccc(N2C(=O)CC(SCC(=O)Nc3ccc(Cl)c(Cl)c3)C2=O)cc1 (stereo not given)	none (no result: Shh pathway inh)
C[C@@H]1CN([C@H](C)CO)C(=O)c2cc(NS(=O)(=O)c3ccc(F)cc3)ccc2O[C@@H]1CN(C)Cc1ccc(-c2ccccc2)cc1	NOMO-1 viab 118 (no result: Shh pathway inh)
CC(C)(C)c1ccc(OC(=O)CCN2C(=O)C3C4C=CC(C5CC45)C3C2=O)cc1 (stereo not given)	none (no result: Shh pathway inh)
C[C@H](CO)N1C[C@H](C)[C@H](CN(C)Cc2ccc(-c3ccccc3)cc2)Oc2ccc(NC(=O)Cc3cn(C)c4ccccc34)cc2C1=O	NOMO-1 viab 85 (no result: Shh pathway inh)
COc1ccc(S(=O)(=O)Nc2cccc3c2O[C@@H](CN(C)CC2CCCCC2)[C@H](C)CN([C@@H](C)CO)C3=O)cc1	none
CC(=O)Nc1ccccc1C(=O)OCc1cccc(C(=O)c2ccccc2)c1	none (no result: Shh pathway inh)
O=C(CCN1C(=O)C2C3C=CC(C4CC34)C2C1=O)Oc1cccc2cccnc12 (stereo not given)	NOMO-1 viab 121.2 (no result: Shh pathway inh)
N#Cc1cnc2c(C(N)=O)cnn2c1N	none
Cc1coc(C)c1C(=O)CC1(O)C(=O)Nc2ccc(Br)cc21 (stereo not given)	none (no result: Shh pathway inh)
COC(=O)c1cccc(NC(=O)CN2C(=O)c3ccccc3S2(=O)=O)c1C	none (no result: Shh pathway inh)
C[C@@H]1CN([C@@H](C)CO)C(=O)c2cccc(NC(=O)Nc3ccc(C(F)(F)F)cc3)c2O[C@@H]1CN(C)C(=O)Nc1ccc2c(c1)OCO2	none
Cn1c(SCC(=O)Nc2ccc(Br)cc2)nnc1-c1ccccn1	none (no result: Shh pathway inh)
OC(c1ccccc1)c1oc2ccccc2c1-c1cnn(-c2ccccc2)c1 (stereo not given)	NOMO-1 viab 112, Shh pathway inh 98
Cc1ccnc(NS(=O)(=O)c2ccc(NC(=O)c3cccs3)cc2)n1	none (no result: Shh pathway inh)
CN(C)CC(O)Cn1c2ccc(Br)cc2c2cc(Br)ccc21 (stereo not given)	NOMO-1 viab 114, Shh pathway inh inconclusive
N#CC1=C(N)Nc2c(c(=O)oc3ccccc23)C1c1ccc(Br)cc1 (stereo not given)	Shh pathway inh 72
Cc1ccc(NC(=O)CN(c2ccc(F)c(Cl)c2)S(C)(=O)=O)c(C)c1	none (no result: Shh pathway inh)
Cc1c(NC2CS(=O)(=O)CC2O)c(=O)n(-c2ccccc2)n1C (stereo not given)	none
COc1ccc(C(=O)Oc2ccc(C)c3c2C(=O)OC(C)C3)c2c1C(=O)OC(C)C2 (stereo not given)	none
C[C@H]1CN([C@@H](C)CO)C(=O)c2cc(NC(=O)Nc3ccc(F)cc3)ccc2O[C@H]1CN(C)Cc1ccc(Oc2ccccc2)cc1	none (no result: Shh pathway inh)
COc1ccc(OC)c(NC(=O)c2ccc(CSc3ncnc4nc[nH]c34)cc2)c1	Shh pathway inh 68
Cc1ccc(S(=O)(=O)N(C)C[C@H]2Oc3c(NC(=O)Nc4ccc(C(F)(F)F)cc4)cccc3C(=O)N([C@H](C)CO)C[C@@H]2C)cc1	none
O=C(CC1(O)C(=O)N(Cc2ccc(Cl)cc2)c2ccc(Cl)cc21)c1ccccn1 (stereo not given)	NOMO-1 viab 114.6 (no result: Shh pathway inh)
CC1=C(C(=O)Nc2ccc(Cl)cc2)C(c2cccc(F)c2)n2nc(CCCO)nc2N1 (stereo not given)	none (no result: Shh pathway inh)
Cc1oc2c(c1C(=O)N1CCC(C)CC1)C(=O)c1ccccc1C2=O	NOMO-1 viab 113, MITF inh 85
COc1ccc(S(=O)(=O)N(C)C[C@H]2Oc3c(NC(=O)Nc4ccc(C(F)(F)F)cc4)cccc3C(=O)N([C@H](C)CO)C[C@@H]2C)cc1	NOMO-1 viab inconclusive
